The values below come from PubChem BioAssay (Tox21).

Active and inactive are the calls of the source. Calls follow the shape of the full dose curve.
% is scaled to controls: 0 for no effect and ±100 for the full control effect.

Sequence of Acetylcholinesterase (Homo sapiens) (P22303 whole entry, looked up): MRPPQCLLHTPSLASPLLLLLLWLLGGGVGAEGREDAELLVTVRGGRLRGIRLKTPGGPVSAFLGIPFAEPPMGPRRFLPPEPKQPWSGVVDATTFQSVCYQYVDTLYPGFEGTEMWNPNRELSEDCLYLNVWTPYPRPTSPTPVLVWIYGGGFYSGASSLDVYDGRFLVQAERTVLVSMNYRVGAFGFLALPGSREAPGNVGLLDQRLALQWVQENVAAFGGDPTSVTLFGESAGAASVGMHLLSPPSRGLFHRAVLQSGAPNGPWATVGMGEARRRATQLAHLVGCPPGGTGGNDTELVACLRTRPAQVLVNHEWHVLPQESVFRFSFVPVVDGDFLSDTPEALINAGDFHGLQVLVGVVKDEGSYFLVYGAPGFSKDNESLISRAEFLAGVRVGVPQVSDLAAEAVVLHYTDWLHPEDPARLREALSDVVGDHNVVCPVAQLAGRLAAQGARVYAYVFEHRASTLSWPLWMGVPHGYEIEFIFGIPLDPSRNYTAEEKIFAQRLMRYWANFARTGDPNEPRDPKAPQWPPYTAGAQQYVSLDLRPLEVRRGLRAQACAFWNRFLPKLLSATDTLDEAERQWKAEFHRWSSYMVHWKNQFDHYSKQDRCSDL

This assay addresses Acetylcholinesterase (Homo sapiens) (UniProt P22303). In words: Acetylcholinesterase (AChE) small molecule antagonists: enzyme-based qHTS assay with human liver microsomes (AID 1347399). Also: nearly all actives have a fitted effect of over 60% in size. Particulars: Potency: qHTS inhibition; outcome: qHTS inhibition; series mostly up to 115 µM; activity change, negative = inhibition: at the top concentration. Put shortly: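 Recombinant human AChE (50 mU/mL in the enzyme mix) and human liver microsomes (0.25 mg/mL final) were preincubated with compound and NADPH (0.25 mg/mL final) for 30 min at 37 C. Acetylthiocholine/DTNB was then added; thiocholine was read colorimetrically after 10 min at room temperature.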
Regarding `COCCc1ccc(OCC2CO2)cc1` (centres undefined), the “activity change, negative = inhibition” value was 0.84% [at 53 µM] (inactive). Regarding `NC(=O)c1ncn([C@@H]2O[C@H](CO)[C@@H](O)[C@H]2O)n1`, the Potency result is “inactive”. Regarding `Cc1c(Cn2ccnc2)c2ccccc2n1CCC(=O)O`, the “activity change, negative = inhibition” value was -0.737% [at 53 µM] (inactive).

Regarding `Nc1ccc(Oc2ccc(Cl)cc2)cc1`, the “activity change, negative = inhibition” value is 2.74% (inactive). The same measure, in the same setting: the value for `CC(=O)/C(C)=C/C1C(C)=CCCC1(C)C` (centres undefined) was -0.207% (inactive); that for `COc1nc(N)nc2nc[nH]c12` was 1.29% (inactive). With `O=C(Nc1ccccc1)c1cc([N+](=O)[O-])ccc1Cl`, the “activity change, negative = inhibition” value is 0.382% (inactive). Regarding `CN1C(=O)CC[C@H]1c1cccnc1`, the Potency result was “inactive”. In the case of `CC(c1cc2ccccc2s1)N(O)C(N)=O` (centres undefined), the Potency result is “inactive”. As to `O=C=Nc1ccc(Cc2ccc(N=C=O)cc2)cc1`, the Potency entry was “inactive”. With `CC(C)c1ccc(O)c(C(C)C)c1`, the “activity change, negative = inhibition” value was 0.306% (inactive). On to `CCC(=O)c1c(O)cc(O)cc1O`, for which the “activity change, negative = inhibition” value is 0% [at 53 µM] (inactive).

Regarding `O=C1C(N(CO)C(=O)NCO)N(CO)C(=O)N1CO` (centres undefined), the Potency result is “inactive”. As for `O=C(O)c1ccccc1C(c1ccc(O)cc1)c1ccc(O)cc1`, the Potency entry was “inactive”. As for `CCSC(=O)N(CC)CC`, the “activity change, negative = inhibition” value was 1.3% (inactive). The same measure, in the same setting: the value for `CC(=O)OCC=C(C)C` was 0.691% [at 53 µM] (inactive). As to `CC(CC=O)CCCC(C)(C)O` (centres undefined), the “activity change, negative = inhibition” value was -0.322% (inactive). Same read-out and setting: the figure for `O=Cc1ccccc1[N+](=O)[O-]` is -3.39% (inactive). Same read-out and setting: the figure for `COc1cc(C)c(Cc2cnc(N)nc2N)cc1OC` is -2.96% [at 53 µM] (inactive). With `CC(C)(C#N)c1cc(Cn2cncn2)cc(C(C)(C)C#N)c1`, the Potency entry was “inactive”.

With `Nc1ccn([C@@H]2O[C@H](CO)[C@@H](O)C2O)c(=O)n1` (some centres undefined), the “activity change, negative = inhibition” value is 0.458% (inactive). The same measure, in the same setting: the value for `C1COC(NC(C2CC2)C2CC2)=N1` was -0.084% [at 53 µM] (inactive). As to `FC(F)(F)C(F)(F)C(F)(F)C(F)(F)CCI`, the “activity change, negative = inhibition” value is 7.38% [at 53 µM] (inactive). Take `CC(=O)CCC=C(C)C`: the Potency result was “inactive”. For `O=[N+]([O-])c1ccccc1C(F)(F)F`, the Potency result is “inactive”.

As for `CC(CO)Oc1ccccc1` (centres undefined), the “activity change, negative = inhibition” value was -1.49% (inactive).

On to `N[C@H]1CN(c2c(F)cc3c(=O)c(C(=O)O)cn(C4C[C@H]4F)c3c2Cl)CC12CC2` (some centres undefined), for which the “activity change, negative = inhibition” value was -1.51% [at 53 µM] (inactive).

As to `COC(=O)c1nc(Cl)c(Cl)nc1N`, the “activity change, negative = inhibition” value was 2.06% [at 53 µM] (inactive). As to `CCCC(=O)OCC(COC(=O)CCC)OC(=O)CCC`, the “activity change, negative = inhibition” value is 0.149% (inactive). With `CN1CCN(CCCN2c3ccccc3Sc3ccc(Cl)cc32)CC1`, the “activity change, negative = inhibition” value was 0.173% [at 53 µM] (inactive). On the same count and under the same terms, the figure for `C=CC(=O)CCCCC` is 0.224% (inactive). As for `CCCCCCC(CCCCCCCCCCC(=O)OCC(COC(C)=O)OC(C)=O)OC(C)=O` (centres undefined), the “activity change, negative = inhibition” value was 1.31% [at 53 µM] (inactive).

Consider `Cl[Si](Cl)(c1ccccc1)c1ccccc1`, for which the “activity change, negative = inhibition” value is 0.405% (inactive). `CCc1c(C(=O)NN2CCCCC2)nn(-c2ccc(Cl)cc2Cl)c1-c1ccc(Br)cc1`: the “activity change, negative = inhibition” value is 0.146% (inactive). With `O=C(O)CNC(=O)c1ccccc1`, the “activity change, negative = inhibition” value is -2.19% [at 53 µM] (inactive).

As for `CC1=NN(c2cc(Cl)c(S(=O)(=O)O)cc2Cl)C(=O)C1N=Nc1ccc(S(=O)(=O)O)cc1` (centres undefined), the “activity change, negative = inhibition” value is 0% (inactive). The same measure, in the same setting: the value for `CCN(CCCc1ccccc1)CCCc1ccccc1` was -2.35% [at 53 µM] (inactive).

Regarding `COc1ccc(Nc2ccccc2)c(C)c1`, the Potency entry was “inactive”.

In the case of `OCC(O)CN1CCN(c2ccccc2)CC1` (centres undefined), the “activity change, negative = inhibition” value was -0.313% [at 53 µM] (inactive).
